Compound activity: PubChem BioAssay, The Scripps Research Institute Molecular Screening Center
The list is not random: actives were taken first. Their share in the collection is about 3.5%.
FBW7 act: activators of human E3 ligase FBW7; Q969H0; AID 1259310; normalized activity (activation), % at 26.1 µM; 0.13% of 650,000 active; AlphaScreen FBW7–phospho-cyclin E peptide binding, activator screen; in the data active = normalized activity above about 1.9%;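 also: purified mutant Fbw7 with reduced substrate affinity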
GPR151 activ: activators of human GPR151; Q8TDV0; PathHunter beta-arrestin GPR151 cells, luminescence; activation, % at 11.2 µM; 1% of 650,000 active; AID 1508602; in the data active = activation above about 4.9%;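 also: 0% = median of compound wells and 100% = cells with positive control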
MITF inh: blocks human microphthalmia-associated transcription factor. AID 1259374. inhibition, % at 2.6 µM. 0.91% of 650,000 active. AlphaScreen MITF homodimerization, bead proximity signal; in the data active = inhibition above about 50%;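 also: 0% = vehicle wells with protein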
Target sequence (O75030 whole entry, looked up): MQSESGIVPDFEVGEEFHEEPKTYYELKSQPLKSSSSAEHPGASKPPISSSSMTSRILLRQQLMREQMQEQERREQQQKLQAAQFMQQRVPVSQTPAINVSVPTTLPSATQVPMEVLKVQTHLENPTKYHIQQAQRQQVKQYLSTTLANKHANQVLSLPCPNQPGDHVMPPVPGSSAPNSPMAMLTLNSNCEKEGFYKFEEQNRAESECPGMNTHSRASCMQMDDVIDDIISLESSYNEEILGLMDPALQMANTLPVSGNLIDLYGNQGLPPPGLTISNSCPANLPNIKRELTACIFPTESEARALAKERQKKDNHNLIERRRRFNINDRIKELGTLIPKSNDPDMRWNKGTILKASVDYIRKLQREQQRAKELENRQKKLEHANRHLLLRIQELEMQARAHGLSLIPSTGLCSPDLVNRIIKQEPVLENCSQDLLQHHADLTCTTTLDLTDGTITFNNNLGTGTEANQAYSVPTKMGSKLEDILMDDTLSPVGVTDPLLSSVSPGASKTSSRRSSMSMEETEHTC
TEAD-YAP inh: TEAD-YAP interaction inhibition. 1.4% of 640,000 active. AID 1259422. inhibition, % at 9.12 µM. HEK-TIYL cells, TEAD-Gal4/YAP UAS-luciferase luminescence; in the data active = inhibition above about 32%;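 also: 0% = median of test compound wells and 100% = reference inhibitor wells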
MITF confirm: confirmation of human MITF inhibitors; shares compounds with MITF inh; AlphaScreen MITF homodimerization, biotin/His-MITF beads; inhibition, % at 2.6 µM; 16% of 4,700 active;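 active = inhibition above a cutoff derived from the DMSO control wells, cut at about 28% in these data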;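 also: 0% = MITF dimer wells with DMSO only; inhibitors lower the bead chemiluminescence by keeping MITF from dimerizing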
AS interf DR: counter-screen: compounds optically interfering with AlphaScreen; shares compounds with MITF inh; AlphaScreen optical interference counterscreen, cell-free; IC50, µM; 6% of 480 active; call rule not given here
AS interf ctr: AlphaScreen optical interference, counter-screen; AID 1259376; shares compounds with MITF inh; inhibition, % at 2.6 µM; 7.6% of 4,700 active; LysRS AlphaScreen counterscreen, signal interference, triplicate;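 active = inhibition above a cutoff derived from the DMSO control wells, cut at about 30% in these data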
Starred values were filed as active, the others as inactive; / = no result shown.

SMILES	FBW7 act	GPR151 activ	MITF inh	TEAD-YAP inh	MITF confirm	AS interf ctr	others
Cc1ccc(C(C)(C)C)c(OCCOCCN(C)C)c1	-0.1	-1.2	68.0*	0.3	-3.2	-8.1
Cc1nc2c(C(=O)NC3CCCC3)cnn2c(C)c1Cc1ccc(F)cc1	-0.1	1.5	-10.4	-4.5	/	/
N#CC1=C(N)Oc2n[nH]c(-c3ccccc3)c2C1c1ccc2c(c1[N+](=O)[O-])OCO2 (configuration not stated)	-0.1	-0.9	4.1	-5.7	/	/
CC1CCN(Cc2ccc(O)c3ncccc23)CC1	-0.4	1.5	83.1*	40.9*	97.1*	100.3*
COc1cccc(NC(=O)/C=C/C(=O)O)c1	-0.1	0.8	-6.0	5.3	/	/
COc1ccc(CN2CCN(C(=O)c3cccc(F)c3)CC2)cc1Br	-0.1	-1.2	58.9*	3.2	14.9	15.3
CCOc1ccc(CN2CCN(Cc3cccc([N+](=O)[O-])c3)CC2)cc1	-0.4	0.8	59.7*	13.4	13.9	20.5
CCCNC(=O)C(=O)NCc1ccc(OC)cc1	-0.2	-0.5	-2.6	-9.3	/	/
O=[N+]([O-])c1cccc(OCCCN2CCN(Cc3ccccc3)CC2)c1	-0.2	-1.6	76.2*	2.4	2.9	-0.1
Cn1nccc1C(=O)Nc1sc2c(c1C#N)CCC2	0.2	-1.4	11.8	-10.0	/	/
COc1ccc(C2CC(=O)C=C(Nc3cc(C)ccc3O)C2)cc1 (configuration not stated)	-0.1	-0.8	-3.6	3.0	/	/
COc1ccc(-n2c(SCC(=O)NCCc3ccc(OC)c(OC)c3)nc3ccsc3c2=O)cc1	-0.1	-1.6	-6.7	10.0	/	/
O=C(c1ccncc1)N1CCN(Cc2cccc(Br)c2)CC1	-0.3	0.7	65.4*	13.5	-3.5	-3.3
CCCNS(=O)(=O)c1ccc(CN2C(=O)c3cccnc3C2=O)cc1	-0.2	-0.3	3.6	-5.2	/	/
O=C(COc1cc(=O)n2ccccc2n1)NCc1ccco1	-0.2	0.6	4.7	3.8	/	/
CCCN1CCC(N2CCN(S(=O)(=O)c3ccc(F)cc3)CC2)CC1	0.1	0.6	54.5*	11.6	8.8	11.4
NC(=O)c1cccc(-c2cccs2)c1	0.3	-0.2	66.2*	-12.4	57.0*	10.6	AS interf DR=>6.74
CC(C)n1cnc2c(NCc3ccccc3)nc(-c3ccc(C(=O)N4CCN(C)CC4)cc3)nc21	0.0	-0.4	10.7	-3.1	/	/
CCCCCCc1nnc(NC(=O)COc2ccccc2)s1	0.1	0.8	-2.9	-4.5	/	/
O=C(c1cccnc1)N1CCN(Cc2ccc(F)cc2)CC1	0.1	1.4	78.8*	3.0	7.4	3.6
CC(=O)c1ccc(NC(=O)CSc2ccc(F)cc2)cc1	-0.1	0.4	-0.3	-34.6	/	/
CN(CCc1ccccn1)Cc1cccc(F)c1	-0.1	0.2	73.2*	-6.5	7.3	19.2
CCC1CN(CCC(=O)N2CCC[C@H]2C(N)=O)Cc2cc(OC)ccc2O1 (some centres not stated)	0.2	-1.2	15.2	4.3	/	/
CCOC(=O)CS(=O)(=O)c1ccc(C(=O)N2CCN(c3cc(C)ccc3C)CC2)cc1[N+](=O)[O-]	0.0	2.9	2.9	-17.2	/	/
Cc1cccc(C)c1NC(=O)C(=O)NCc1ccco1	-0.1	2.2	-2.6	-2.9	/	/
COc1ccc(Nc2nc(Nc3ccc(OC)c(OC)c3)nc(SC3=NCCS3)n2)cc1OC	0.0	1.3	2.0	1.3	/	/
CCC(CO)Nc1ccc2ncc(-c3cccc(Br)c3)n2n1 (configuration not stated)	0.1	0.2	-4.7	0.7	/	/
CC1CCCCC12NC(=O)N(CC(=O)Nc1cccc(I)c1)C2=O (configuration not stated)	0.0	-1.1	14.8	2.7	/	/
COc1ccccc1C1(NC(=O)CCCCC2SCC3NC(=O)NC32)CCCC1 (configuration not stated)	-0.6	2.9	105.4*	-3.8	66.2*	8.8	AS interf DR=4.88*
O=S(=O)(c1ccc2c(c1)OCCO2)N1CCN(c2cc(N3CCCC3)ncn2)CC1	-0.2	3.1	80.2*	-13.3	8.3	19.5
